Measurements taken from PubChem BioAssay AID720597 (Broad Institute, 2013).
Potency and affinity values are given separately. Active and inactive are the calls of the source.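 The calls were made as follows: active = fitted half-maximal dose no more than twice the top valid tested dose, for compounds that lower signal; inconclusive = fit invalid, or curve flat with activity between -70 and -30; inactive = potency past limit, curve flat within ±30, or signal increasing.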

Each molecule was assayed against NAD-dependent protein deacylase sirtuin-5, mitochondrial (Homo sapiens) (UniProt Q9NXA8) (assay: SIRT5 deacylase inhibitors, dose response, biochemical, fluorescence imaging, cherry-pick, set 6 (AID 720597;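 also: lower AMC signal can also come from blocking the trypsin step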)). Conditions: Purified SirT5, succinyl-peptide-AMC/trypsin fluorescence; series mostly up to 15 µM.
Sequence of NAD-dependent protein deacylase sirtuin-5, mitochondrial (Homo sapiens) (Q9NXA8 whole entry, looked up): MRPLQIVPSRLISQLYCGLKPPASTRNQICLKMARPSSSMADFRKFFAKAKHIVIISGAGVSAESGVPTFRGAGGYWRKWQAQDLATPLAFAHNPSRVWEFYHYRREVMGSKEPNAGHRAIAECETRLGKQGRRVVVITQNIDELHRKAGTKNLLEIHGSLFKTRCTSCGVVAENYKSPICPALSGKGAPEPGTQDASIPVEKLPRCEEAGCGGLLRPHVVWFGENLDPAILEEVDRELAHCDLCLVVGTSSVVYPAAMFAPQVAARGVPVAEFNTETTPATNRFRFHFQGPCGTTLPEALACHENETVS

outcome, inactive:
COc1ccc(S(=O)(=O)N(C)C[C@H]2Oc3ccc(NC(=O)NC4CCCCC4)cc3C(=O)N([C@@H](C)CO)C[C@@H]2C)cc1
C[C@H]1CN([C@@H](C)CO)C(=O)c2cccc(NC(=O)c3ccncc3)c2O[C@@H]1CN(C)S(C)(=O)=O
C/C=C/c1ccc([C@H]2[C@@H](CO)N(CC3CCCCC3)[C@@H]2CNC(C)C)cc1
C[C@@H]1CN([C@@H](C)CO)C(=O)c2cccc(NC(=O)c3ccncc3)c2O[C@@H]1CN(C)S(C)(=O)=O
CN1c2ccc(-c3ccccc3)cc2[C@H]2[C@H](CCN2C(=O)Cc2ccccn2)[C@H]1CO
Cc1ccc(S(=O)(=O)N(C)C[C@H]2OCCCC[C@H](C)Oc3ccc(NS(=O)(=O)c4ccc(F)cc4)cc3C(=O)N([C@H](C)CO)C[C@@H]2C)cc1
COc1ccc(S(=O)(=O)Nc2ccc3c(c2)C(=O)N([C@@H](C)CO)C[C@H](C)[C@H](CN(C)Cc2ccc(Oc4ccccc4)cc2)O3)cc1
O=C(C[C@H]1CC[C@H]2[C@@H](COC[C@@H](O)CN2C(=O)c2ccncc2)O1)Nc1ccc(-c2ccccc2)cc1
COc1ccc(NC(=O)Nc2ccc3c(c2)C(=O)N([C@@H](C)CO)C[C@@H](C)[C@H](CN(C)C(=O)Nc2cccc4ccccc24)OCCCC[C@H](C)O3)cc1
C/C=C/c1ccc2c(c1)O[C@H](CN(C)Cc1cccc(F)c1)[C@H](C)CN([C@@H](C)CO)S2(=O)=O
COc1ccccc1-c1ccc([C@@H]2[C@@H]3CN(S(=O)(=O)c4ccc(-c5ccccc5)cc4)C[C@H]2N3)cc1
CN(C)C(=O)c1cccc(-c2ccc([C@H]3[C@H]4CN(S(C)(=O)=O)CCCCN4[C@H]3CO)cc2)c1
COc1ccc(S(=O)(=O)Nc2ccc3c(c2)C(=O)N([C@H](C)CO)C[C@@H](C)[C@H](CN(C)S(=O)(=O)c2ccccc2)OCCCC[C@H](C)O3)cc1
CNC[C@@H]1Oc2ccc(NC(=O)Nc3ccc(F)cc3)cc2CC(=O)N([C@@H](C)CO)C[C@H]1C
COc1ccccc1C#Cc1cnc2c(c1)C(=O)N([C@@H](C)CO)C[C@H](C)[C@@H](CN(C)C)O2
C[C@H](O)C#Cc1cnc2c(c1)C(=O)N([C@H](C)CO)C[C@H](C)[C@@H](CN(C)CC1CCCC1)O2
CCCC#Cc1ccc2c(c1)O[C@H](CN(C)C(=O)c1ccccc1F)[C@@H](C)CN([C@@H](C)CO)S2(=O)=O
C[C@@H]1CN([C@@H](C)CO)S(=O)(=O)c2ccc(C#C[C@@H](C)O)cc2O[C@@H]1CN(C)Cc1ccc(-c2ccccc2)cc1
C[C@@H]1CN([C@@H](C)CO)C(=O)c2cc(NS(=O)(=O)c3ccc(Cl)cc3)ccc2O[C@@H](C)CCCCO[C@@H]1CN(C)Cc1ccc(C(F)(F)F)cc1
CCCC#Cc1ccc([C@@H]2[C@@H](CO)N3CCCCN(S(=O)(=O)Cc4ccccc4)C[C@H]23)cc1
Cc1ccc(S(=O)(=O)N(C)C[C@H]2OCCCC[C@@H](C)Oc3ccc(NS(=O)(=O)c4ccc(F)cc4)cc3C(=O)N([C@@H](C)CO)C[C@H]2C)cc1
Cc1noc(C)c1NC(=O)Nc1cccc2c1O[C@@H](CN(C)Cc1ccc(Oc3ccccc3)cc1)[C@H](C)CN([C@H](C)CO)C2=O
COc1cccc(CN2[C@H](CO)[C@@H](c3ccccc3)C23CN(C(=O)C2CCC2)C3)c1
O=C(C[C@@H]1CC[C@@H]2[C@H](COC[C@@H](O)CN2Cc2ccc3c(c2)OCO3)O1)N1CCOCC1
Cn1cnc(CCNC(=O)C[C@@H]2CC[C@@H]3[C@H](COC[C@H](O)CN3C(=O)C3CCCC3)O2)c1
COc1cccc(-c2ccc3c(c2)[C@H]2[C@H](CCN2C(=O)c2ccccc2F)[C@H](CO)N3C)c1
COc1ccc(S(=O)(=O)Nc2ccc3c(c2)C(=O)N([C@H](C)CO)C[C@H](C)[C@H](CN(C)Cc2ccc(C(F)(F)F)cc2)OCCCC[C@@H](C)O3)cc1
C[C@H](CO)N1C[C@H](C)[C@H](CN(C)C(=O)c2ccc3c(c2)OCO3)Oc2cc(/C=C/c3ccccc3)ccc2S1(=O)=O
CCCC(=O)Nc1ccc2c(c1)OC[C@H](C)N(Cc1ccccc1)C[C@@H](C)[C@H](OC)CN(C)C2=O
C[C@@H]1CN([C@H](C)CO)C(=O)Cc2cc(NS(=O)(=O)c3ccc(F)cc3)ccc2O[C@@H]1CN(C)Cc1ccc(C(F)(F)F)cc1
COc1ccc(S(=O)(=O)Nc2ccc3c(c2)C(=O)N([C@H](C)CO)C[C@H](C)[C@@H](CN(C)Cc2ccc(C(F)(F)F)cc2)OCCCC[C@@H](C)O3)cc1
CCCNC(=O)N(C)C[C@H]1Oc2cc(C#CC(C)C)ccc2S(=O)(=O)N([C@H](C)CO)C[C@@H]1C
COc1ccccc1NC(=O)N[C@H]1CC[C@@H](CCNS(=O)(=O)c2ccc(F)cc2)O[C@@H]1CO
C[C@@H]1CN([C@@H](C)CO)C(=O)c2cc(-c3cccc(F)c3)cnc2O[C@H]1CN(C)C
C[C@@H]1CN([C@H](C)CO)S(=O)(=O)c2ccc(C#Cc3ccc(F)cc3)cc2O[C@H]1CN(C)C(=O)NC1CCCCC1
C[C@H]1CN([C@@H](C)CO)C(=O)c2cc(NS(=O)(=O)c3ccc(Cl)cc3)ccc2O[C@H]1CN(C)Cc1ccc(Cl)c(Cl)c1
C[C@H](CO)N1C[C@H](C)[C@@H](CN(C)S(=O)(=O)c2ccccc2F)Oc2cc(C#Cc3cccc(F)c3)ccc2S1(=O)=O
CN(C)C(=O)[C@@H]1[C@@H](CO)[C@@H]2Cn3c(ccc(-c4ccccc4)c3=O)[C@@H]2N1Cc1ccccc1
C[C@@H]1CN([C@@H](C)CO)C(=O)Cc2cc(NS(=O)(=O)c3ccc(F)cc3)ccc2O[C@@H]1CN(C)C(=O)NC1CCCCC1
COc1cccc(NC(=O)N(C)C[C@H]2Oc3ncc(C4=CCCCC4)cc3C(=O)N([C@H](C)CO)C[C@@H]2C)c1
